# Laboratory results taken from PubChem BioAssay.
# Unmarked numbers belong to inactive results. For some of these results: Results with a measured potency or affinity are listed apart. Activity calls are given as the source filed them. Unless noted, how the calls were made is not given here.
# Key:
# [1] = antimalarial activity against Dd2 strain (AID 2302;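 active means growth inhibition above 50% at the single 2 µM test dose, taken to imply half-maximal potency below 2 µM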;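 further: 0% = DMSO untreated growth and 100% = chloroquine plus artemisinin killed control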); conditions: P. falciparum Dd2 in RBCs, LDH growth readout, 72 h; at 2 µM; hits give high values
# [2] = human hepatoma cell viability loss – ATP luminescence, cytotoxicity control for P. falciparum antimalarial project, primary screen (AID 2303;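 active means inhibition above 50%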;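 further: 0% = DMSO wells and 100% = digitonin-killed cells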); conditions: HepG2 viability, 24-48 h, at 10 µM, hits give high values
# [3] = target: L-lactate dehydrogenase (Plasmodium falciparum (isolate CDC / Honduras)) (UniProt Q27743); experiment: PfLDH activity inhibition – cell lysate, 3D7 strain, counter-screen for P. falciparum growth inhibition project (AID 2304);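 further: 0% = vehicle and 100% = reference inhibitor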; conditions: P. falciparum 3D7 crude extract, LDH APAD/NBT absorbance; at 2 µM; hits give high values
# Sequence of L-lactate dehydrogenase (Plasmodium falciparum (isolate CDC / Honduras)) (Q27743 whole entry, looked up): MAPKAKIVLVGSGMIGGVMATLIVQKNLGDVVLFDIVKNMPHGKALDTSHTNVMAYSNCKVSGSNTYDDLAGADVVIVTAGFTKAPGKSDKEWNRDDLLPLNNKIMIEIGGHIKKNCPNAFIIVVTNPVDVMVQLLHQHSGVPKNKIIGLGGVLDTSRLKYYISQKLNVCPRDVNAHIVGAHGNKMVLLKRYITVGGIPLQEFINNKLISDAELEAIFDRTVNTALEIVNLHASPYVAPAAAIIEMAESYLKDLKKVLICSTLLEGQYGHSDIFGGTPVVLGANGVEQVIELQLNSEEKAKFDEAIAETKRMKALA
# [4] = inhibition of 3D7 malaria parasite growth – strain 3D7 (AID 2306);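 further: 0% = DMSO wells and 100% = chloroquine plus artemisinin control wells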; conditions: P. falciparum 3D7 erythrocytic growth, LDH absorbance, 72 h; at 2 µM; hits give high values
# [5] = target: Calcium-dependent protein kinase 1 (Plasmodium falciparum (isolate 3D7)) (UniProt P62344); experiment: PfCDPK1 kinase inhibitors, biochemical, TCAMS library (AID 1159585; cut-off not given, nearly all actives have IC50 up to about 0.98 µM;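 further: inhibitors leave more ATP so luminescence rises with inhibition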); conditions: recombinant PfCDPK1, Kinase-Glo ATP depletion luminescence
# Sequence of Calcium-dependent protein kinase 1 (Plasmodium falciparum (isolate 3D7)) (P62344 whole entry, looked up): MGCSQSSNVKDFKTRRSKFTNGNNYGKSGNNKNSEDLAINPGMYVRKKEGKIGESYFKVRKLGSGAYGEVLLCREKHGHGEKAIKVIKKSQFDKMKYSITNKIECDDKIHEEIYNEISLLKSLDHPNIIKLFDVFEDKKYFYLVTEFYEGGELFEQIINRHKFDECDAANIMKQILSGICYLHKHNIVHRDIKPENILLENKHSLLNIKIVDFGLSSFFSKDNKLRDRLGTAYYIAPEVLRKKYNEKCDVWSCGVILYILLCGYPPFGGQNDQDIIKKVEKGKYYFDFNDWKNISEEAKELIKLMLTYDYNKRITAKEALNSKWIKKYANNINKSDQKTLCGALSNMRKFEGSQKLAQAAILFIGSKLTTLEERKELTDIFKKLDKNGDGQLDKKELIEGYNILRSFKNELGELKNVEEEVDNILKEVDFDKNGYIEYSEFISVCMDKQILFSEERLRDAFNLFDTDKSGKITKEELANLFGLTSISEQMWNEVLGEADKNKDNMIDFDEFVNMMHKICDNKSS
# [6] = target: Plasmodium falciparum protein kinase 6 (PK6, PF3D7_1337100) (UniProt Q8IDW1); experiment: PfPK6 kinase inhibitors, biochemical, TCAMS library (AID 1159586); conditions: recombinant PfPK6, Kinase-Glo ATP depletion luminescence
# Sequence of Plasmodium falciparum protein kinase 6 (PK6, PF3D7_1337100) (Q8IDW1 1-305): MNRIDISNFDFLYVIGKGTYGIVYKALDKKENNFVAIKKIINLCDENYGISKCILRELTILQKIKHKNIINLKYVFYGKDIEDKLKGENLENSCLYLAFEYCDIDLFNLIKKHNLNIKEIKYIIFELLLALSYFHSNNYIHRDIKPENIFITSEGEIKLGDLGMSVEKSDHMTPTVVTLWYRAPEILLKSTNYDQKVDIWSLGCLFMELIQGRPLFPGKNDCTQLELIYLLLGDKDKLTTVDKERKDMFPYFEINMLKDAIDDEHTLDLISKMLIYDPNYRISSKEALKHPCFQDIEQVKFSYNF
# [7] = target: Protein kinase 7 (PK7), Plasmodium falciparum 3D7 (PF3D7_0213400) (UniProt Q7YTF7); experiment: inhibition of Plasmodium PK7 catalytic activity – biochemical, TCAMS antimalarial set, Kinase-Glo luminescence (AID 1159587); conditions: recombinant PfPK7, Kinase-Glo ATP depletion luminescence
# Sequence of Protein kinase 7 (PK7), Plasmodium falciparum 3D7 (PF3D7_0213400) (Q7YTF7 1-343): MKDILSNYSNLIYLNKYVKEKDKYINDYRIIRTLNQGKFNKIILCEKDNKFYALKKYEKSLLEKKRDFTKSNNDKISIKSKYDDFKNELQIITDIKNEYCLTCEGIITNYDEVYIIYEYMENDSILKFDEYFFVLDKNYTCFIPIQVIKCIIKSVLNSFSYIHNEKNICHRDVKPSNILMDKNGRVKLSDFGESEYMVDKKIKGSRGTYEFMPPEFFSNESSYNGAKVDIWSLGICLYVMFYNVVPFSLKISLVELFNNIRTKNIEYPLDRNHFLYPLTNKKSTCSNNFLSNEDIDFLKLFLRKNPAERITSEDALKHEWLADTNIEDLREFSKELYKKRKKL
# [8] = target: Calcium-dependent protein kinase 4 (Plasmodium falciparum (isolate 3D7)) (UniProt Q8IBS5); experiment: PfCDPK4 kinase inhibitors, biochemical, TCAMS library (AID 1159588; cut-off not given, nearly all actives have IC50 up to about 0.91 µM); conditions: recombinant PfCDPK4, Kinase-Glo ATP depletion luminescence
# Sequence of Calcium-dependent protein kinase 4 (Plasmodium falciparum (isolate 3D7)) (Q8IBS5 whole entry, looked up): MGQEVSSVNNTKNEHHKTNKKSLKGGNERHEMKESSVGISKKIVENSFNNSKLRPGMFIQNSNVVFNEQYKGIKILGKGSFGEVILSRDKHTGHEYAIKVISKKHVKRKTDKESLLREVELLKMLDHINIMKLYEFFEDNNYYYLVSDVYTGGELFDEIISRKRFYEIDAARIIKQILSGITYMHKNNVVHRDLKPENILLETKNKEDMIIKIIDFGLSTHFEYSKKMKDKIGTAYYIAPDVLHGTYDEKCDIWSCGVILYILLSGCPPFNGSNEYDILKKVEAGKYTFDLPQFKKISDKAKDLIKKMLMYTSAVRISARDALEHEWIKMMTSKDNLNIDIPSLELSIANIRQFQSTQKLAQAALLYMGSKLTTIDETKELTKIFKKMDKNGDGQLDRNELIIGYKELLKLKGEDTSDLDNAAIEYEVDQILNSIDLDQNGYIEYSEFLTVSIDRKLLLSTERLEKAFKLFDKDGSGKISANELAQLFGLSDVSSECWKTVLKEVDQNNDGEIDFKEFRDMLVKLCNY
Structure (SMILES),growth inhibition [1],inhibition [2],inhibition [3] [%],growth inhibition [4],outcome [5],outcome [6],outcome [7],outcome [8]
O=C(Nc1ccc([N+](=O)[O-])cc1Br)c1cc2ccccc2nc1Cl,68% (active),-4%,2,97% (active),inactive,inactive,inactive,inactive
CCCOc1ccc(CCNCCCCNCCc2ccc(OCCC)c3ccccc23)c2ccccc12,52% (active),100% (active),7,93% (active),inactive,inactive,inactive,inactive
COc1ccc(NS(=O)(=O)c2cc(NC(=O)Cn3ccccc3=O)ccc2N2CCCCC2)cc1,83% (active),20%,1,92% (active),inactive,inactive,inactive,inactive
COc1ccc(NC(=O)Nc2ccc(Nc3nc(C)cc(N(C)C)n3)cc2)cc1,99% (active),11%,-3,102% (active),inactive,inactive,inactive,inactive
COc1ccc(CCN(Cc2cccs2)C(=O)c2cc3sccc3n2C)cc1OC,97% (active),0%,1,94% (active),inactive,inactive,inactive,inactive
CCOC(=O)c1sc(C(C)Nc2ccccc2)nc1-c1ccccc1 (stereo not drawn),91% (active),-8%,5,95% (active),inactive,inactive,inactive,inactive
CCCC1N=C(N)N=C(N)N1c1ccc(C)cc1 (stereo not drawn),2%,1%,-3,94% (active),inactive,inactive,inactive,inactive
COc1ccc2nc3cc(Cl)ccc3c(NCCNCC(O)CO)c2n1 (stereo not drawn),101% (active),12%,2,100% (active),inactive,inactive,inactive,inactive
NC1=NC2(CCCCC2)N(OCCCCCCN2C(=O)c3ccccc3C2=O)C(N)=N1,16%,20%,1,98% (active),inactive,inactive,inactive,inactive
O=C(NCc1cccc(C(F)(F)F)c1)c1ccc(-c2nc3cc(F)c(F)cc3[nH]2)cc1,7%,-1%,4,97% (active),inactive,inactive,inactive,inactive
O=c1ccc2ccc(F)c3c2n1CC3CN1CCC(NCc2ccc(-c3cccc(Cl)c3)nc2)CC1 (stereo not drawn),33%,16%,3,96% (active),inactive,inactive,inactive,inactive
COc1ccc(C2C(C(=O)OC3CCCC3)=C(C)NC3=C2C(=O)CCC3)cc1Br (stereo not drawn),77% (active),-2%,5,94% (active),inactive,inactive,inactive,inactive
COc1cc(NC(=O)Nc2cccc3ccccc23)c(OC)cc1Cl,71% (active),-12%,3,97% (active),inactive,inactive,inactive,inactive
O=C1OC2(CN1CC1CCN(Cc3ccc(O)cc3Cl)C1)c1ccccc1-c1ccccc12 (stereo not drawn),84% (active),16%,2,84% (active),inactive,inactive,inactive,inactive
Cc1ccc(Cc2cnc(NCCSCc3ccc(CN4CCOCC4)o3)[nH]c2=O)cn1,-3%,2%,-4,95% (active),inactive,inactive,inactive,inactive
Cc1ccc2nc(C)cc(Nc3ccccc3O)c2c1,6%,0%,-3,96% (active),inactive,inactive,inactive,inactive
O=C(Nc1ccc2c(c1)OCO2)NC1CCN(c2ccnc(Nc3ccc(F)cc3)n2)C1 (stereo not drawn),89% (active),5%,3,100% (active),inactive,inactive,inactive,inactive
CC(C)(C)OC(=O)NCCc1cccc(-c2c[nH]c3ncc(-c4cccc(NS(C)(=O)=O)c4)cc23)c1,71% (active),16%,-3,97% (active),inactive,inactive,inactive,inactive
COc1cc2c(cc1C(F)(F)F)N(C(=O)Nc1cc(F)c(F)c(-c3cccnc3)c1)CC2,15%,20%,3,90% (active),inactive,inactive,inactive,inactive
c1cc(-c2cc3ccc(C4=NCCN4)cc3[nH]2)ccc1C1=NCCN1,99% (active),15%,-1,97% (active),inactive,inactive,inactive,inactive
CCOC(=O)Cc1nc(N)c(C(=O)OCC)[nH]1,24%,2%,-1,94% (active),inactive,inactive,inactive,inactive

Structure (SMILES),growth inhibition [1],inhibition [2],inhibition [3] [%],growth inhibition [4],outcome [5],outcome [6],outcome [7],outcome [8]
CCn1ncc2c(NC3CCOCC3)c(CNC(=O)c3ccnn3C)c(C)nc21,98% (active),-11%,-2,98% (active),inactive,inactive,inactive,inactive
COc1ccc(NC(=O)Nc2cccc(-c3cccc(-c4nc5ccccc5[nH]4)c3)c2)cc1,41%,41%,3,101% (active),inactive,inactive,inactive,inactive
Cc1cc(N[C@@H](CC(C)C)C(=O)NCCCOC(C)C)nc(NCCc2ccc(F)cc2)n1,19%,5%,-2,87% (active),inactive,inactive,inactive,inactive
OCCNc1nc(Nc2ccccc2)nc2ccccc12,61% (active),5%,5,93% (active),inactive,inactive,inactive,inactive
COc1cc2nc(NCC3CCN(C(=O)c4ccc(-c5ccc(C(=O)N(C)C)cc5C)cc4)CC3)nc(N)c2cc1OC,34%,2%,1,101% (active),inactive,inactive,inactive,inactive
Cc1cc(N2Cc3ccccc3C2)nc(Nc2cccc(C#N)c2)n1,97% (active),6%,-2,100% (active),inactive,inactive,inactive,inactive
CC1(C)C[C@@H]2C[C@@](C)(CN2C(=O)c2cc(C(C)(C)C)nn2Cc2ccccc2)C1,77% (active),-3%,0,86% (active),inactive,inactive,inactive,inactive
O=C(Nc1ccc2c(c1)CCN(C1CCC1)CC2)c1ccc(-c2cn3ccccc3n2)cc1,42%,13%,2,102% (active),inactive,inactive,inactive,inactive
CN(C)CCCN1CCN(C(=O)c2cc3cc(-c4ccccc4)ccc3n2S(=O)(=O)c2ccccc2)CC1,94% (active),32%,4,101% (active),inactive,inactive,inactive,inactive
CC(C)CCN1CCC(Oc2ccc(NC(=O)c3ccco3)cc2Cl)CC1,93% (active),1%,3,95% (active),inactive,inactive,inactive,inactive
CS(=O)(=O)CCNCc1ccc(-c2ccc3c(Nc4ccc(F)cc4Cl)ccnc3c2)o1,98% (active),29%,0,100% (active),inactive,inactive,inactive,inactive
Cc1ccc(N2C(N)=NC(N)=NC2(C)C)cc1,20%,43%,0,96% (active),inactive,inactive,inactive,inactive
O=C(Nc1cccc(Cl)c1)OC1CCCN2CCCCC12 (stereo not drawn),-4%,6%,1,85% (active),inactive,inactive,inactive,inactive
O=C(Nc1ccc(C(=O)OCC2CCCCC2)cc1)N[C@@H](Cc1ccc(O)cc1)C(=O)NC1CCN(Cc2ccc(O)cc2)C1 (stereo partly drawn),-4%,6%,-1,91% (active),inactive,inactive,inactive,inactive
Cc1ccc(CNC(=O)c2cnc(N3CCN(c4ccncc4)CC3)c(Cl)c2)cc1,6%,27%,-3,92% (active),inactive,inactive,inactive,inactive
Cc1cnc(C(=O)Nc2cccc(-c3csc(-c4nc5ccccc5[nH]4)c3)c2)cn1,80% (active),31%,-1,98% (active),inactive,inactive,inactive,inactive
Nc1c2c(nc3ccc(C(=O)Nc4ccccc4)cc13)CCCC2,78% (active),20%,-3,100% (active),inactive,inactive,inactive,inactive
CN(C)CC(=O)Nc1ccc(Nc2nccc(NCC(O)c3ccccc3)n2)cc1 (stereo not drawn),2%,-2%,-4,95% (active),inactive,inactive,inactive,inactive
CCN(CC)c1ccc(NC(=S)NC2CCN(CCCCCNC(=O)/C=C/c3ccc(Cl)c(Cl)c3)CC2)cc1,58% (active),16%,3,100% (active),inactive,inactive,inactive,inactive
OC1(C(F)(F)F)CC(c2ccccc2)=NN1c1nncc(-c2ccccc2)n1 (stereo not drawn),3%,-3%,-5,99% (active),inactive,inactive,inactive,inactive
